Records with an inconclusive call do not appear. Unmarked numbers belong to inactive results. Calls of active or inactive are those of the source. The call rests on the fitted dose curve.
On the % scale 0 is the no-effect control and ±100 the full control effect.

The experiment can be described thus: qHTS assay to identify small molecule agonists or antagonists of the thyroid stimulating hormone receptor (TSHR) signaling pathway - wild type cell line counter screen (AID 1259384). The note with it: HEK293 wild type, cAMP HTRF counter-screen, active compounds read high; series mostly up to 92.4 µM; cAMP activity change: at the top concentration. The source says:
U.S. Tox21 Program National Center for Advancing Translational Sciences [NCATS] NIH Chemical Genomics Center [NCGC] U.S. Environmental Protection Agency [EPA] National Institutes of Environmental Health Sciences [NIEHS] National Toxicology Program [NTP] U.S. Food and Drug Administration [FDA] Tox21 Assay Overview: TSHR is the receptor for thyrotropin (thyroid stimulating hormone or TSH), a member of the glycoprotein hormone family. TSH is released by the anterior pituitary gland and is the main regulator of thyroid gland growth and development. Upon binding circulating thyrotropin, a G-protein signal cascade activates adenylyl cyclase and […] cAMP concentration is increased. cAMP is a key second messenger involved extensively in cellular signal transduction pathways associated with the majority of G-protein coupled receptors (GPCRs). The activation of these GPCRs by neurotransmitters, lipids, nucleotides, peptides and hormones results in the activation or the inhibition of plasma membrane-bound adenylate cyclase through heterotrimeric G-proteins. A cell-based TSHR-Hek293 assay can be used to identify TSHR agonists. To eliminate the false positive compounds identified from screening a cell-based TSHR-Hek293 cell line, cAMP assay in a wild type Hek293 cells was used as a counter screening.
Tox21 Assay Protocol Summary: Hek293 cells (wild type) were dispensed at 800 cells/4 uL/well in 1536-well white plates using a Multidrop dispenser. After the assay plates were incubated at a 37 C/5% CO2 incubator for 18 hrs, 23 nL of compounds dissolved in DMSO, positive controls or DMSO only was transferred to the assay plate by a pin tool, followed by 1 ul medium containing Ro20-1724. After 30 min of incubation at room temperature, 2.5 ul/well of cAMP-d2 and 2.5 ul/well of anti-cAMP-cryptate were added respectively into the assay plates using a Flying Reagent Dispenser. The plates were incubated at room temperature for 1 hr. The fluorescence intensity in the plates was measured using an Envision plate reader. Each test compound was measured at 15 concentrations and in triplicates.
On the technique in general: qHTS replaces the single test concentration by a dilution series.
`CCOP(=S)(OCC)SCSCC`: the “cAMP activity change” value is 0.193%.

Regarding `CO[C@@H]1[C@H](OC(=O)NC(=O)CCl)CC[C@]2(CO2)[C@H]1[C@@]1(C)O[C@@H]1CC=C(C)C`, the cAMP activity change was 2.97% [at 18.9 µM]. Same read-out and setting: the same measure for `CS/C(C)=N/OC(=O)N(C)SN(C)C(=O)O/N=C(\C)SC`: 5.24%; for `Brc1ccccc1`: 2.76%; for `CNC(C)Cc1ccccc1OC` (stereo not given): 6% [at 42.5 µM]. On the same count and under the same terms, the same measure for `CCOP(O)OCC`: -2.36%.

With `CCOS(C)(=O)=O`, the “cAMP activity change” value is -4.97%.

For the compound `CCCCCCCCCCOC(=O)c1ccccc1C(=O)OCCCCCCCCCC`, the “cAMP activity change” value is -0.699%. Same read-out and setting: as for `C=CC(=O)OCC(C)C`, the figure is -2.32%; as for `CCCCN(N=O)C(=N)N[N+](=O)[O-]`, -2.86%.

With `CNP(=O)(OC)Oc1ccc(C(C)(C)C)cc1Cl` (stereo not given), the “cAMP activity change” value is -3.9%. Still for that read-out and setting: as for `C=CCN1CC[C@]23c4c5ccc(O)c4O[C@H]2C(=O)CC[C@@]3(O)[C@H]1C5`, the figure is 1.69% [at 42.5 µM]; as for `NCC(CC(=O)O)c1ccc(Cl)cc1` (stereo not given), 0.519% [at 0.349 µM]; as for `CCC(Cl)CCl` (stereo not given), -0.131%. Still for that read-out and setting: the same measure for `CCCCCC[N+](=O)[O-]`: -0.292%; for `COP(=O)(OC)O/C(=C/Cl)c1cc(Cl)c(Cl)cc1Cl`: -0.0382%. The same measure, in the same setting: the same measure for `O=C(O)c1ccccc1C(=O)Nc1cccc2ccccc12`: -6.29%; for `O=C(O)COc1ccc(Cl)cc1`: -1.47%. On to `O=C(CBr)Nc1ccc(Cl)cc1C(=O)c1ccccc1F`, for which the “cAMP activity change” value is -2.43% [at 42.5 µM]. `O=C(NCc1cccnc1)Nc1ccc([N+](=O)[O-])cc1`: the “cAMP activity change” value is -0.298%. In the case of `CCN(C)N=O`, the “cAMP activity change” value was 0.181%. Still for that read-out and setting: as for `CN1C(=O)NC(=O)C(C)(C2=CCCCC2)C1=O` (stereo not given), the figure is -4.35% [at 42.5 µM]; as for `O=C(OC1CCCCC1)c1ccccc1C(=O)OC1CCCCC1`, -0.143%.

For `CC(=O)NC1CCSC1=O` (stereo not given), the “cAMP activity change” value is -6.27% [at 42.5 µM]. For the compound `CCc1ccc(C(=O)NN(C(=O)c2cc(C)cc(C)c2)C(C)(C)C)cc1`, the “cAMP activity change” value is -3.14%. On the same count and under the same terms, as for `COP(=S)(Oc1cc(Cl)c(Br)cc1Cl)c1ccccc1` (stereo not given), the figure is -1.31%; as for `O=[N+]([O-])c1ccccc1CCl`, -2.37%; as for `CCOC(=O)COc1cc(-c2nn(C)c(OC(F)F)c2Cl)c(F)cc1Cl`, 14.8%. Still for that read-out and setting: the same measure for `NC(=O)C(Cl)(Cl)Cl`: 3.65%. Consider `CCCCOC(=O)c1ccccc1C(=O)OCc1ccccc1`, for which the result was inactive.

As to `OC(c1ccc(Cl)cc1)(c1ccc(Cl)cc1)c1cccnc1`, the “cAMP activity change” value was 0.378%.

For `CC1Sc2c(C(=O)O)c(=O)c3cc(F)c(N4CCNCC4)cc3n21` (stereo not given), the “cAMP activity change” value is 1.25% [at 42.5 µM]. Same read-out and setting: as for `CC(=O)CCC(C)=O`, the figure is -1.96%; as for `CC(C)N(CCC(C(N)=O)(c1ccccc1)c1ccccn1)C(C)C` (stereo not given), -5.32% [at 42.5 µM]. Still for that read-out and setting: the same measure for `BrCC(Br)C1CCC(Br)C(Br)C1` (stereo not given): -1.2%. Still for that read-out and setting: the same measure for `CN(C)c1ccc(N(C)C)cc1`: 1.11%; for `CCCCN=C=O`: 1.1%; for `CO/C=C(/C(=O)OC)c1ccccc1COc1cccc(C(F)(F)F)n1`: -2.42%.

With `O=S(=O)(O)C(F)(F)C(F)(F)C(F)(F)C(F)(F)F`, the “cAMP activity change” value is 0.315%. On the same count and under the same terms, as for `Cn1cc[n+](C)c1` (tested in a mixture with another compound), the figure is -0.385%.
